Reference: the supplement of paper PMC4840960
Where a name gives a salt, the structure may show the parent alone. ± gives the standard deviation of the averaged measurements.

Assays:
[1] = system: E18 rat cortical neuron-glia co-culture; test: fiber score / MBP score (myelination specific beyond OL differentiation) (ratio); higher = more myelination-specific MBP alignment; settings: treatment time: 8 days (DIV5-DIV13)
Summary of the method: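 The measure is the ratio of fiber score to MBP score, where fiber score is continuous MBP fiber length per Olig2+ nucleus and MBP score is thresholded MBP area × intensity per Olig2+ nucleus. Primary E18 rat cortical co-cultures received library compounds at 1 or 5 µM in myelination medium from DIV5 to DIV13, then were fixed in 4 % paraformaldehyde and stained for MBP, Olig2 and DAPI before analysis of four 10X fields per well in duplicate wells.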

[2] = system: E18 rat cortical neuron-glia co-culture; test: myelination (MBP fiber length per Olig2+ nucleus), % of 1 µM DAPT response (DMSO = 0) (% of DAPT); higher = more myelination, active = 50 or more; settings: treatment time: 8 days (DIV5-DIV13)
Summary of the method: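 The myelination value was the continuous straight MBP fiber length per Olig2+ nucleus, scaled between 0.1 % DMSO (0) and a 1 µM positive control (100). It was measured in primary E18 rat cortical co-cultures treated with library compounds at 1 or 5 µM in myelination medium from DIV5 through DIV13. Cells were fixed in 4 % paraformaldehyde and stained for MBP, Olig2 and DAPI, and four 10X fields per well were imaged in duplicate wells.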

Row | Compound | fiber score / MBP score ([1]; 1 µM) | fiber score / MBP score ([1]; 5 µM) | myelination ([2]; 1 µM) | myelination ([2]; 5 µM)
1 | CC(=O)NCCCCCCNC(C)=O [Hexamethylene bisacetamide] | 0.663 | 0.981 | -0.00866 (inactive) | -2.54 (inactive)
2 | CCN1CCCC1CNC(=O)c1cc(S(=O)(=O)CC)ccc1OC (configuration not stated) [Sultopride] | 0.758 | 0.461 | -20.9 (inactive) | -59.3 (inactive)
3 | COc1ccc(CC2c3cc(OC)c(OC)cc3CC[N+]2(C)CCC(=O)OCCCCCOC(=O)CC[N+]2(C)CCc3cc(OC)c(OC)cc3C2Cc2ccc(OC)c(OC)c2)cc1OC (configuration not stated) [Atracurium] | 0.771 | 0.948 | -11.6 (inactive) | 63.1
4 | CC(=O)OCC[N+](C)(C)C [Acetylcholine] | 0.236 | 0.34 | -17.4 (inactive) | -15.1 (inactive)
5 | CN1CCC(=C2c3ccccc3CC(=O)c3sccc32)CC1 [Ketotifen] | 1.03 | 0.58 | -0.199 (inactive) | -13.6 (inactive)
6 | COCCCOc1ccnc(C[S+]([O-])c2nc3ccccc3[nH]2)c1C (configuration not stated) [Rabeprazole] | 0.82 | 0.912 | -11.1 (inactive) | 10.6 (inactive)
7 | Nc1nc(N)c2nc(-c3ccccc3)c(N)nc2n1 [Triamterene] | 1.39 | 1.62 | 68.5 | 461 (active)
8 | COC1=CC(=O)C[C@@H](C)[C@]12Oc1c(Cl)c(OC)cc(OC)c1C2=O [Griseofulvin] | 0.759 | 0.92 | -17.8 (inactive) | 21.8 (inactive)
9 | Fc1ccc([C@@H]2CCNC[C@H]2COc2ccc3c(c2)OCO3)cc1 [Paroxetine] | 0.8051 ± 0.003 | 1.08 ± 0.16 | -13.8 (inactive) | 3.71 (inactive)
10 | COc1ccc2[nH]c([S+]([O-])Cc3ncc(C)c(OC)c3C)nc2c1 (configuration not stated) [Omeprazole] | 0.656 | 0.73 | -8.06 (inactive) | -4.44 (inactive)
11 | NS(=O)(=O)c1cc2c(cc1C(F)(F)F)NCNS2(=O)=O [Hydroflumethiazide] | 0.948 | 0.763 | -2.17 (inactive) | -13.7 (inactive)
12 | CCN1CCN(c2cc3c(cc2F)c(=O)c(C(=O)O)cn3C2CC2)CC1 [Enrofloxacin] | 0.94 | 0.516 | -5.04 (inactive) | -19.3 (inactive)
13 | N[C@@H](C(=O)N[C@@H]1C(=O)N2C(C(=O)O)=C(Cl)CS[C@H]12)c1ccccc1 [Cefaclor] | 0.944 | 0.875 | 1.34 (inactive) | -10.6 (inactive)
14 | O=C(O[C@@H]1C[C@@H]2C[C@H]3C[C@H](C1)N2CC3=O)c1c[nH]c2ccccc12 [Dolasetron] | 0.649 | 0.701 | -3.78 (inactive) | -14.7 (inactive)
15 | OC(CCN1CCCC1)(c1ccccc1)C1CCCCC1 (configuration not stated) [Procyclidine] | 1.03 | 1.05 | -4.99 (inactive) | 11.6 (inactive)
16 | C#C[C@]1(O)CC[C@H]2[C@@H]3CCc4cc(O)ccc4[C@H]3CC[C@@]21C [Ethinyl Estradiol] | 0.608 | 0.958 | -18.3 (inactive) | 159
17 | CO/N=C(\C(=O)N[C@@H]1C(=O)N2C(C(=O)O)=C(COC(C)=O)CS[C@H]12)c1csc(N)n1 [Cefotaxime] | 0.651 | 0.671 | -9.49 (inactive) | -10.3 (inactive)
18 | C=CC1=C(C(=O)O)N2C(=O)[C@@H](NC(=O)/C(=N\OCC(=O)O)c3csc(N)n3)[C@H]2SC1 [Cefixime] | 0.945 | 1.4 | – | 28.9 (inactive)
19 | CCCc1nc2c(C)cc(-c3nc4ccccc4n3C)cc2n1Cc1ccc(-c2ccccc2C(=O)O)cc1 [Telmisartan] | 0.729 | 0.799 | -7.37 (inactive) | 2.94 (inactive)
20 | Fc1cncnc1 [5-fluoropyrimidine] | 0.595 | 0.899 | -17.3 (inactive) | 4.98 (inactive)
21 | COc1ccc2[nH]c([S@@+]([O-])Cc3ncc(C)c(OC)c3C)nc2c1 [Esomeprazole] | 0.799 | 0.979 | -10.5 (inactive) | 4.81 (inactive)
22 | C#C[C@]1(OC(C)=O)CC[C@H]2[C@@H]3CCC4=CC(=O)CC[C@@H]4[C@H]3CC[C@@]21C [Norethisterone acetate] | 0.907 | 0.989 | -8.44 (inactive) | -6.86 (inactive)
23 | NC(=O)OCC(COC(N)=O)c1ccccc1 [Felbamate] | 0.591 | 0.769 | -15.5 (inactive) | -10.2 (inactive)
24 | C#C[C@]1(O)CC[C@H]2[C@@H]3CCc4cc(OC)ccc4[C@H]3CC[C@@]21C [Mestranol] | 0.724 | 0.298 | -6.5 (inactive) | -18 (inactive)
25 | CCOC(=O)[C@@]1(CCCCCCOc2ccc(Cl)cc2)CO1 [Etomoxir] | 0.693 | 0.645 | -31 (inactive) | -26.2 (inactive)
26 | CN(C)CCCN1c2ccccc2Sc2ccc(Cl)cc21 [Chlorpromazine] | 1.04 | 1.17 | 8.68 (inactive) | -2.13 (inactive)

Row | Compound | fiber score / MBP score ([1]; 1 µM) | fiber score / MBP score ([1]; 5 µM) | myelination ([2]; 1 µM) | myelination ([2]; 5 µM)
27 | O=C1N(c2ccccc2)c2ccccc2C1(Cc1ccncc1)Cc1ccncc1 [Linopirdine] | 0.779 | 0.73 | -4.06 (inactive) | -12 (inactive)
28 | CCOc1ccc2ccccc2c1C(=O)N[C@@H]1C(=O)N2[C@@H]1SC(C)(C)[C@@H]2C(=O)O [Nafcillin] | 1.25 | 0.777 | 4.05 (inactive) | -9.33 (inactive)
29 | Cc1noc(NS(=O)(=O)c2ccc(N)cc2)c1C [Sulfisoxazole] | 0.958 | 0.834 | -3.97 (inactive) | -6.9 (inactive)
30 | COC(=O)CCc1ccc(OCC(O)CNC(C)C)cc1 (configuration not stated) [Esmolol] | 1.07 | 0.988 | 2.16 (inactive) | -0.768 (inactive)
31 | CC1=C(/C=C/C(C)=C/C=C/C(C)=C/C(=O)O)C(C)(C)CCC1 [Retinoic Acid] | 0.93 | 0.533 | -3.28 (inactive) | -10.5 (inactive)
32 | CO[C@@]1(NC(=O)Cc2cccs2)C(=O)N2C(C(=O)O)=C(COC(N)=O)CS[C@@H]21 [Cefoxitin] | 0.901 | 0.686 | -5.64 (inactive) | -13.8 (inactive)
33 | CN(C)CCC(c1ccc(Br)cc1)c1ccccn1 (configuration not stated) [Brompheniramine] | 0.611 | 0.693 | -14.9 (inactive) | -12.4 (inactive)
34 | CN(C)CCOC(c1ccccc1)c1ccccc1 [Diphenhydramine] | 0.668 | 0.525 | -12.1 (inactive) | -17.4 (inactive)
35 | C[C@H](CCC(=O)O)[C@H]1CC[C@H]2[C@@H]3[C@H](O)C[C@@H]4C[C@H](O)CC[C@]4(C)[C@H]3CC[C@]12C [Chenodeoxycholic Acid] | 0.861 | 0.787 | -8.08 (inactive) | -12 (inactive)
36 | CC(C)(C)NCC(O)c1cc(O)cc(O)c1 (configuration not stated) [Terbutaline] | 0.31 | 0.251 | -15.9 (inactive) | -16.6 (inactive)
37 | O=C1c2c(O)cc(O)cc2OC(c2ccc(O)c(O)c2)C1O (configuration not stated) [Taxifolin] | 0.697 | 0.943 | -33.2 (inactive) | -8.22 (inactive)
38 | CC(C(=O)O)c1ccc(-c2ccccc2)c(F)c1 (configuration not stated) [Flurbiprofen] | 0.667 ± 0.24 | 0.793 ± 0.03 | -16.8 (inactive) | -13.6 (inactive)
39 | COc1cc(C(=O)NS(=O)(=O)c2ccccc2C)ccc1Cc1cn(C)c2ccc(NC(=O)OC3CCCC3)cc12 [Zafirlukast] | 0.627 | 0.714 | -12.3 (inactive) | -4.26 (inactive)
40 | CC(=O)SCC(Cc1ccccc1)C(=O)NCC(=O)OCc1ccccc1 (configuration not stated) [Racecadotril] | 0.715 | 0.943 | -48.7 (inactive) | -8.19 (inactive)
41 | CCC1=C(C)CN(C(=O)NCCc2ccc(S(=O)(=O)NC(=O)N[C@H]3CC[C@H](C)CC3)cc2)C1=O [Glimepiride] | 1.06 | 0.96 | -3.14 (inactive) | -10.6 (inactive)
42 | O=C1CN(/N=C/c2ccc(-c3ccc([N+](=O)[O-])cc3)o2)C(=O)N1 [Dantrolene sodium salt dihydrate] | 0.33 | 0.372 | -11.8 (inactive) | -14.2 (inactive)
43 | CN1CCN(C2=Nc3cc(F)ccc3Cc3ccccc32)CC1 [Fluperlapine] | 1.15 | 0.587 | 6.96 (inactive) | -12.9 (inactive)
44 | CCCCCCCCCCC[C@@H](C[C@@H]1OC(=O)[C@H]1CCCCCC)OC(=O)[C@H](CC(C)C)NC=O [Orlistat] | 0.69 | 0.913 | -34.7 (inactive) | 38.7 (inactive)
45 | NC1CCN(c2nc3c(cc2F)c(=O)c(C(=O)O)cn3-c2ccc(F)cc2F)C1 (configuration not stated) [Tosufloxacin] | 0.855 | 0.665 | -12.3 (inactive) | -14.4 (inactive)
46 | CCN(CC)CC(=O)Nc1c(C)cccc1C [Lidocaine] | 0.745 | 0.698 | -26.3 (inactive) | -24.5 (inactive)
47 | NC(Cc1cc(I)c(Oc2cc(I)c(O)c(I)c2)c(I)c1)C(=O)O (configuration not stated) [Thyroxine] | 0.768 | 1.19 | -4.45 (inactive) | 32 (inactive)
48 | CC(C)NCC(O)COc1ccc(CC(N)=O)cc1 (configuration not stated) [Atenolol] | 1.03 | 1.04 | 2.66 (inactive) | 7.87 (inactive)
49 | COC(=O)C1=C(C)NC(C)=C(C(=O)OC)C1c1ccccc1[N+](=O)[O-] [Nifedipine] | 0.768 | 0.919 | -18.3 (inactive) | 10 (inactive)
50 | CC(C)(S)[C@@H](N)C(=O)O [Penicillamine] | 0.988 | 0.926 | -2.14 (inactive) | -5.65 (inactive)
51 | Nc1nnc(-c2cccc(Cl)c2Cl)c(N)n1 [Lamotrigine] | 0.703 | 0.746 | -23.5 (inactive) | -15.5 (inactive)
52 | CC1COc2c(N3CCN(C)CC3)c(F)cc3c(=O)c(C(=O)O)cn1c23 (configuration not stated) [Ofloxacin] | 0.775 ± 0.041 | 0.784 ± 0.19 | -16.9 (inactive) | -17 (inactive)
